Screening results deposited in PubChem BioAssay by National Center for Advancing Translational Sciences (NCATS).
D2 ag-1 = human D2 receptor agonism in beta-arrestin assay | activation, % (no concentration beside the values) | 360,000 tested, 0.084% active | DiscoveRx PathHunter D2 beta-arrestin, luminescence, 90 min; 100% = 57 uM dopamine signal | P14416; in the data active means activation above about 40%; inconclusive means between about 15% and that limit
Target sequence (P14416 whole entry, looked up): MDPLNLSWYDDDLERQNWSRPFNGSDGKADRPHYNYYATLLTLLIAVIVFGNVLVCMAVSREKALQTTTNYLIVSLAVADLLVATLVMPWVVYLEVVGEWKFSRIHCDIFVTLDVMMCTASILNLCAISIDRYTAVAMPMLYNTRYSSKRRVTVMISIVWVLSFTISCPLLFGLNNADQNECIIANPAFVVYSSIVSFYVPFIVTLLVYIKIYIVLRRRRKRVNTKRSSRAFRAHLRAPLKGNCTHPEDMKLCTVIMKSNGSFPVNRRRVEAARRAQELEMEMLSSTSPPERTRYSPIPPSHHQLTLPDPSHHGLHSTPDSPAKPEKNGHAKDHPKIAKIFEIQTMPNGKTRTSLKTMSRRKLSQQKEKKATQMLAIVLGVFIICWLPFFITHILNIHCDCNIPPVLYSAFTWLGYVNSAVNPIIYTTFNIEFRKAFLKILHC
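DiscoveRx PathHunter D2 beta-arrestin cells (2,100/well) attached overnight, then compound-stimulated 90 min at 37 C in HBSS/10 mM HEPES/0.1% Tween-20 buffer; beta-galactosidase complementation read by luminescence after 1 h at ambient temperature. Dopamine 57 uM final (EC100) as control.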
D2 ag-2 = agonists of human D2 dopamine receptor. HEK293 T-REx D2 cells, calcium flux agonist mode. AID 485358. activation, % at 2 µM. P14416. 340,000 tested, 0.53% active;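 active means activation over 3 SD above normal in the single-dose calcium agonist read, cut at about 30% in these data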; further: 0% is about no effect
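Tetracycline-induced HEK293 Trex cells with D2 receptor force-coupled to calcium signaling, plated overnight at 30 C and loaded with no-wash calcium dye. Calcium flux read kinetically for 180 s after compound addition; responses flag agonists.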
D2 antagonist = antagonizes the human D2 dopamine receptor. HEK293 TREx D2 cells, calcium flux, dopamine EC80. inhibition, % at 10 µM. 340,000 tested, 2% active. AID 485344. P14416; in the data active means inhibition above about 30%; inactive means below that, where a call was filed; further: 0% is about no effect
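Overnight-induced (tetracycline, 30 C) HEK293 T-REx cells carrying force-coupled D2 receive a no-wash calcium dye, then compound, then EC80 dopamine at 180 s; signals are read kinetically throughout.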
D2 PAM-1 = human D2 receptor positive allosteric modulation | P14416 | DiscoveRx D2 beta-arrestin cells, luminescence, 90 min; 100% = 57 uM dopamine signal | potentiation, % (no concentration beside the values) | 360,000 tested, 0.23% active | AID 624464; in the data active means potentiation above about 50%; inconclusive means mostly about 30% to 49%
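D2 cells co-treated with compound plus 50 nM dopamine (EC20) for 90 min at 37 deg C to detect potentiation. Beta-arrestin recruitment was read as enzyme-fragment luminescence after 1 h at ambient temperature. Full response was set by 57 uM dopamine.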
D2 PAM-2 = positive allosteric modulators of human D2 dopamine receptor | HEK293 T-REx D2, calcium flux, EC20 dopamine potentiation | potentiation, % at 10 µM | 340,000 tested, 0.34% active | AID 485347;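 active means potentiation over 3 SD above the plate norm, cut at about 30% in these data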; further: 0% is about no effect
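Calcium flux readout, no-wash dye, 1 read/s. Inducible HEK293 Trex D2 line, overnight 30 C. Compound alone 180 s (agonist flags), then EC20 dopamine, another 180 s to score potentiation.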
* hit, by the source's call; ? = inconclusive; / = no result shown. This is a sample that favours compounds with a hit; in the whole collection about 2.4% have one here.

SMILES	D2 ag-1	D2 ag-2	D2 antagonist	D2 PAM-1	D2 PAM-2
COc1ccccc1N1C(=O)CSC1=S	-2.8	0.4	-2.4	-3.5	31.8*
COc1ccc(-c2nnc(SCCC(=O)O)n2C)cc1OC	0.7	0.0	34.4*	-9.0	9.1
COc1ccc(CNC(=O)CN(C)S(=O)(=O)c2ccc3nc(C)sc3c2)cc1	/	0.0	/	/	3.2
c1ccc(CSc2ncn[nH]2)nc1	-1.7	0.7	42.1*	-4.8	-3.6
COc1cccc(N2CCN(c3ncnc4c3cnn4-c3ccc(C)cc3C)CC2)c1	86.7*	-0.2	22.8	25.3	-7.8
C/C(=N\NC(=O)c1ccncc1)c1cccc(NC(=O)c2ccc(C(C)(C)C)cc2)c1	6.9	0.2	25.1	15.2	11.2
O=C(Cn1cnc2c(nnn2-c2ccccc2)c1=O)NCCc1ccccc1	-2.0	-0.3	-0.6	-3.3	55.5*
O=C1CN(C(=O)COC(=O)c2cccs2)c2ccccc2N1	-5.3	-1.0	16.4	-0.5	16.0
O=C(CCCCn1c(=O)c2ccccc2n(CC(=O)Nc2ccc(F)cc2F)c1=O)NCc1ccccc1Cl	/	-0.4	/	/	-9.1
CCc1c(C)sc(NC(=S)N2CC(C)OC(C)C2)c1C(=O)OC (stereo not given)	2.2	0.0	-3.8	68.0*	-0.5
O=C1C2CCCCN2C(=O)N1CCCCN1CCN(c2cccc(C(F)(F)F)c2)CC1 (stereo not given)	-1.3	/	/	-3.2	/
Cc1ccc(CNC(=O)c2cc(-c3ccccc3C)nn2CC2CC(c3cccnc3)=NO2)cc1 (stereo not given)	3.6	/	/	-99.8	/
COC(=O)c1c(NC(=O)CN2CCN(c3ccccc3OC)CC2)c2c(C)cccc2n1C	/	52.3*	-10.3	/	-14.7
CC(C)C[C@H]1CN=C(Nc2ccccc2)N1CCc1cccc(F)c1	-1.9	/	/	-31.2	/
COC(=O)c1ccccc1OCCN1CCCCCC1	0.8	3.5	38.9*	-16.6	-34.1
O=[N+]([O-])c1ccc(NN=Cc2ccccc2O)nc1	-2.6	/	/	-13.2	/
O=C(NCC(c1ccco1)N1CCCC1)c1cn(-c2ccccc2)nc1-c1ccc(F)cc1 (stereo not given)	-3.6	-1.1	75.9*	-48.6	-22.5
CCOc1ccc(NC(=O)c2oc3ccccc3c2NC(=O)Cc2cccc(C)c2)cc1	/	0.0	/	/	-0.4
CCOC(=O)c1c(-c2ccc(OC)cc2)oc2ccc(OCC(N)=O)cc12	?	0.1	19.3	-3.1	-6.7
Cc1nc(-c2ccc(S(=O)(=O)Nc3ccc(C#N)cc3)cc2)co1	/	-0.4	/	/	17.1
O=C(c1ccc(N2C(=O)C3CC=C(Cl)CC3C2=O)cc1)N1CCCCC1 (stereo not given)	-1.7	-0.2	37.7*	5.1	-4.1
CCc1ccc(S(=O)(=O)Nc2nccs2)cc1	3.8	0.3	10.5	-7.0	37.8*
N/C(Cc1ccc(Cl)cc1Cl)=N\OC(=O)Cc1cccs1	-0.6	-0.3	3.1	-0.7	6.7
COc1cccc(-c2cn3c(n2)sc2cc(C(=O)NCCc4ccccc4)ccc23)c1	/	0.8	/	/	7.8
Cc1nc2c(c(C)c1CCC(=O)Nc1cccc(C(F)(F)F)c1)c(=O)n(C)c(=O)n2C	/	-0.3	/	/	-2.3
SMILES	D2 ag-1	D2 ag-2	D2 antagonist	D2 PAM-1	D2 PAM-2
COCCn1nnnc1C(c1cccs1)N1CCCC(C)C1 (stereo not given)	-3.9	-0.6	-13.3	-10.9	4.7
O=C(CCC1CCCCC1)Nc1nccs1	0.4	-0.1	42.6*	-14.2	-4.8
CC1CC(C)CN(CCOc2ccccc2-c2ccccc2)C1 (stereo not given)	-1.4	-0.9	78.8*	-36.0	-29.4
CN(c1ccc(OCC(=O)N2CCOCC2)cc1)S(=O)(=O)c1ccc(F)cc1	-1.7	0.2	4.5	2.7	10.1
O=C(COc1ccc(Cl)cc1Cl)NC(=O)NC1CCCC1	0.6	-0.9	4.5	-10.1	-3.6
CCCNC(=O)Nc1ccc2c(c1)N(C)C(=O)c1ccccc1S2	0.9	1.4	-5.1	2.7	0.1
CCOC(=O)Nc1ccc2c(CN3CCC(C(=O)OC)CC3)cc(=O)oc2c1	1.3	28.4	3.3	-2.9	-1.1
COc1ccc(-c2nc3scc(CCNS(=O)(=O)c4cccs4)n3n2)cc1	/	0.3	/	/	15.8
CCOC(=O)/C(=C\C=C1/Sc2ccccc2N1CC)C(C)=O	4.1	/	/	-7.8	/
O=C(Nc1ccc(NC(=O)C2CC2)cn1)c1ccccc1Cl	-1.9	-0.3	22.5	2.1	9.5
O=C(O)c1cccc2c1C(=O)c1cc([N+](=O)[O-])cc([N+](=O)[O-])c1-2	73.7*	/	/	7.9	/
Cn1c(N)c(C(=O)CSc2nnc(-c3ccccc3F)n2C2CC2)c(=O)n(C)c1=O	2.9	2.3	1.2	5.5	1.1
CCSC1=NSC2=NC(=O)/C(=C\c3coc4ccccc4c3=O)C(=N)N12	-1.0	99.6*	11.6	?	-7.2
CCCCn1c(N)c(N(CC(C)C)C(=O)c2cccc(OCc3ccccc3)c2)c(=O)[nH]c1=O	-0.7	-0.3	-30.2	1.7	30.2*
Cc1ccc(CNC(=O)CCNS(=O)(=O)c2ccc3c(c2)CCCC(=O)N3)cc1	/	-0.4	/	/	-6.8
Cc1ccc(N2CCN(CC(O)COc3ccccc3)CC2)cc1 (stereo not given)	3.6	0.2	38.9*	-23.0	-22.0
COc1cc(OC)cc(C(=O)NC2CCN(CCCOc3ccccc3)CC2)c1	-4.6	0.0	46.9*	-5.1	-11.1
C=CCc1cc(Cl)ccc1OCCNCCN1CCOCC1	-1.5	-0.3	-30.8	-10.4	-23.9
CCC(O)(CCN1CCCCC1)c1ccccc1 (stereo not given)	-2.6	-0.1	-3.6	-14.0	-2.2
CCCn1c2ccccc2c2nc3ccccc3nc21	-3.5	-1.5	-0.4	-12.9	46.9*
Cc1ccc(CN2CCC(C(=O)c3ccc(F)cc3)CC2)cc1	-6.5	/	/	-26.0	/
CCOc1ccc(CCn2c(-c3ccco3)nc3ccccc3c2=O)cc1OCC	-2.2	0.4	35.8*	0.8	-22.5
O=C(NCc1ccccc1C(F)(F)F)C1CC(c2cccc(F)c2)=NO1 (stereo not given)	-2.9	1.0	41.8*	-10.4	11.6
COc1cccc(C(=O)C2=NN(C(C)=O)CC2c2ccco2)c1 (stereo not given)	?	0.1	0.1	-0.2	/
Cc1nonc1C(=O)N/N=C/c1cccc(O)c1	-4.6	-0.7	33.1*	-0.8	15.3
SMILES	D2 ag-1	D2 ag-2	D2 antagonist	D2 PAM-1	D2 PAM-2
Clc1ccc(-c2nnc(SCc3nc(-c4ccccc4)no3)o2)cc1	-4.8	0.3	40.6*	-3.1	-7.6
COCCNC(=O)CCc1c(C)n(C)c2cc(-c3cc(OC)c(OC)c(OC)c3)nn2c1=O	/	/	/	/	-9.7
COc1ccc(/C=C2\CCCC3C2=NN(C(=O)CSc2ncn[nH]2)C3c2ccc(OC)cc2)cc1 (stereo not given)	6.1	-0.3	4.5	-8.5	-16.4
Cc1ccc(C(C(=O)NC2CCCC2)N(C(=O)Cc2cccs2)c2ccc3c(c2)OCCO3)cc1 (stereo not given)	-5.3	1.7	48.1*	-6.6	-8.0
Nc1c(N(CCC2=CCCCC2)C(=O)CCCOc2ccccc2)c(=O)[nH]c(=O)n1Cc1ccccc1	1.9	0.6	33.0*	5.3	6.9
CN(C(=O)CSc1nc2ccc(NC(=O)c3cccc(F)c3)cc2s1)c1ccccc1	/	/	/	/	-15.3
